In all, about 290,000 compounds went through this assay and about 3,000 (1%) were called active. No stated cut-off is given here; in the data, active means inhibition mostly above about 36% (no sharp cut-off); inactive means mostly below about 34%. Many of the other results were omitted from the sample, so actives are more common in it than they were.
Target: T1, Nucleotide-binding oligomerization domain-containing protein 1, Homo sapiens (UniProt Q9Y239)
T1 sequence (whole entry): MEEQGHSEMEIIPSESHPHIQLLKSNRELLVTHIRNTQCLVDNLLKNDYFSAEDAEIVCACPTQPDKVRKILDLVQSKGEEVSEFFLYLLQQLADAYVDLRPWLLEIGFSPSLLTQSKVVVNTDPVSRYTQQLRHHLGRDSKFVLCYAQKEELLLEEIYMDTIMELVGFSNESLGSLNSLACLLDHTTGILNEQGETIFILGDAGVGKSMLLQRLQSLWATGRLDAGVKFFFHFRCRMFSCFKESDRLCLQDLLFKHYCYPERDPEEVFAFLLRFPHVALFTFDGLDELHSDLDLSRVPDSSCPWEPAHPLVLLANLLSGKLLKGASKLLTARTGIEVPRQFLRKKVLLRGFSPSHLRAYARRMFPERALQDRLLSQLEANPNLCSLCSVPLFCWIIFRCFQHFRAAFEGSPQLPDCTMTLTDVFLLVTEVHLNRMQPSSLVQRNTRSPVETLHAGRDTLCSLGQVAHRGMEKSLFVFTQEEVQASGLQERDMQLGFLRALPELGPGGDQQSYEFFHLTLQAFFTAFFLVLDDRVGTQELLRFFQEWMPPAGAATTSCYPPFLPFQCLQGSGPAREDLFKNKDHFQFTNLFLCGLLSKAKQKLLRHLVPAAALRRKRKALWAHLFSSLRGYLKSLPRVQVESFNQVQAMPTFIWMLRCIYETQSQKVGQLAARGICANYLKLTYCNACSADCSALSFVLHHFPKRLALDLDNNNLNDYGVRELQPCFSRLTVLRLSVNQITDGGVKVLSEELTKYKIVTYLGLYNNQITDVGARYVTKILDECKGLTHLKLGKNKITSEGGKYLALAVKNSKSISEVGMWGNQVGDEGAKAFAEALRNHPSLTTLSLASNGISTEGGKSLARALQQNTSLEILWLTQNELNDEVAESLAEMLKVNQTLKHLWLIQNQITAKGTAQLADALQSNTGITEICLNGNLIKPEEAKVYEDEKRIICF
Assay: inhibition of NOD1-driven NF-kB reporter – cell-based, luminescence, uHTS, primary screen (AID 1578)

outcome, active:
COc1ccc(-c2cn[nH]c2-c2ccc(OC)cc2O)cc1
O=C(Nc1nnc(-c2ccc(F)cc2)o1)c1cccc([N+](=O)[O-])c1
CCOC(=O)c1c(NC(=S)NCCc2ccccc2)sc2c1CC(C(C)C)OC2 (stereo not drawn)
COc1ccc(C(=O)N/N=C(\c2ccccc2)c2ccccn2)cc1
CCc1ccc(NC(=O)C2CCN(S(=O)(=O)c3ccc4c(c3)CC(C)N4C(C)=O)CC2)cc1 (stereo not drawn)
Cc1ccc(NC(=O)CSc2nn(-c3ccccc3)c(=S)s2)cc1S(=O)(=O)N(C)C
O=C(N/N=C/c1ccccn1)c1cc(-c2ccc(Cl)cc2)nc2ccccc12
O=C(Nc1nnc(-c2ccco2)o1)c1ccc2ccccc2c1
CC(C)N1C(=O)/C(=C/c2nc3ccccc3c(=O)n2-c2ccccc2)c2ccccc21
CCCCCCc1cc2cc(S(=O)(=O)c3ccc(Cl)cc3)c(=O)oc2cc1O
CC(=O)N1CCCc2cc(S(=O)(=O)N3CCCC(C(=O)N4CCN(c5cc(C)ccc5C)CC4)C3)ccc21 (stereo not drawn)
CCCCN(c1ccccc1)c1ncnc(N)c1[N+](=O)[O-]
Cl.O=[N+]([O-])c1ccc2ncnc(N3CCN(Cc4ccc5c(c4)OCO5)CC3)c2c1
CC(C)(C)C(=O)/C(=C/c1ccc(Cl)cc1)n1cncn1
Cc1cc(C(=O)N/N=C/c2cc(Br)cc(Br)c2OC(=O)c2cccc(F)c2)n[nH]1
CC(=O)c1cccc(NC(=O)/C=C/c2ccc([N+](=O)[O-])s2)c1
COc1ccc(C)cc1NC(=O)CSc1ccc(-c2ccccn2)nn1
O=C(NNC(=O)c1ccccc1OCc1ccccc1)c1ccccc1O
COCCn1c(=S)[nH]c2cc(C(=O)N3CCCC(C)C3)ccc2c1=O (stereo not drawn)
O=C(CCl)N1N=C(c2cccs2)CC1c1ccco1 (stereo not drawn)
O=C(N/N=C/c1ccc([N+](=O)[O-])s1)c1ccncc1
Cc1cccc(NC(=O)/C=C/c2ccc([N+](=O)[O-])s2)c1
Cn1cnnc1Sc1ccc(/C=C/C(=O)c2ccc(O)cc2)cc1[N+](=O)[O-]
O=C(Oc1c(-c2ccccc2)c(=O)n2c3c(cccc13)CC2)c1ccccc1
COc1ccccc1N1CCN(C(=O)C2CCCN(S(=O)(=O)c3ccc4c(c3)oc(=O)n4C)C2)CC1 (stereo not drawn)
CCOC(=O)c1sc(NC(=O)c2cc(-c3ccccc3C)nc3ccccc23)c(C#N)c1C
COc1cccc(N2CCN(c3ncnc4c3[nH]c3ccc(F)cc34)CC2C)c1 (stereo not drawn)
CC1=C(C(=O)NC2CCCc3c2cnn3-c2ccc(F)cc2F)OCCO1 (stereo not drawn)
Cc1c(C#N)c(NC(=O)CCl)n(Cc2ccccc2)c1C
O=C(NC(Nc1nc2ccc([N+](=O)[O-])cc2s1)(C(F)(F)F)C(F)(F)F)c1ccccc1Cl
Cc1ccc(C(=O)NC(=S)N(C)C2CCCCC2)cc1Br
O=C(Nc1ccc(Cl)c(S(=O)(=O)N2CCOCC2)c1)c1ccc(OCC2CCCO2)cc1 (stereo not drawn)
O=C(Nc1nnc(SCc2c(Cl)cccc2Cl)s1)c1cccc([N+](=O)[O-])c1
Cc1ccc(NC(=O)c2cc3c(s2)CCCC3)cc1S(=O)(=O)Nc1ccccc1Cl
O=C(CN1C(=O)c2ccccc2S1(=O)=O)c1ccc2c(c1)OCCCO2
Cc1nc2ccc(NS(=O)(=O)c3ccc(F)c(C)c3)cc2[nH]1
COc1ccc(C(=O)N/N=C(\C)c2ccccn2)cc1OC
COc1ccc(-c2csc3ncnc(NCCO)c23)cc1
Cc1c(C)c2ccc(OCC(=O)Nc3ccccn3)c(C)c2oc1=O
CC1=CC(C)(C)Nc2ccc(OC(=O)CN3C(=O)CCC3=O)cc21
CCOc1ccc2c(c1)C(=NNC(=O)c1ccncc1)c1cc(OCC)ccc1-2
COc1ccc(CNc2ncnc3ccccc23)cc1
Fc1ccc(NC(=S)NNc2ncc(C(F)(F)F)cc2Cl)c(F)c1
CN(Cc1ccccc1)C(=S)NC(=O)c1ccc(-c2ccccc2)cc1
O=C(CCl)N(Cc1cc(=O)[nH]c2ccccc12)c1ccccc1
c1csc(CCNc2ncnc3sc4c(c23)CCC4)c1
N#C/C(=C(/O)Cc1cccc2ccccc12)c1nc2ccccc2s1
Cn1c(-c2ccccc2)c(C(=O)CCl)c2ccccc21
Cc1ccc(N(Cc2cc(=O)[nH]c3ccccc23)C(=O)CCl)c(C)c1
COc1cccc(-c2coc3c(C)c4oc(=O)c(CCC(=O)O)c(C)c4cc23)c1
O=C1CSc2ccc(C(=O)Nc3cccc(S(=O)(=O)Nc4ccc(Br)cc4)c3)cc2N1
Cc1ccc2nc(NC(=O)CSCC(=O)OCC(=O)c3ccc(Br)cc3)sc2c1
Brc1ccc2ncnc(Nc3cccc4ccccc34)c2c1
Cn1cc([N+](=O)[O-])c(C(=O)Nc2nc(-c3ccc(Cl)cc3)cs2)n1
S=C(NCCc1ccccc1)Nc1cccc2cnccc12
O=[N+]([O-])c1cccc(S(=O)(=O)Nc2nc3ccccc3nc2Nc2cccc(S(=O)(=O)N3CCCCC3)c2)c1
Oc1ccc(CCNc2ncnc3ccc(Cl)cc23)cc1
CNc1nc(-c2ccc3c(c2)CCN3S(=O)(=O)c2ccccc2)c(C)s1
Cc1ccc(S(=O)(=O)N2CCN(c3ncnc4sccc34)CC2)cc1
CC(/C=C1\SC(=O)N(CCCC(=O)O)C1=O)=C\c1ccccc1
N#Cc1cccc(NC(=O)COC(=O)c2ccccc2C(=O)c2ccc(Cl)c([N+](=O)[O-])c2)c1
O=C(Nc1nc(-c2ccccn2)cs1)Nc1ccc(F)cc1F
CC(=O)N1CCCc2cc(S(=O)(=O)N3CCCC(C(=O)N4CCN(c5cccc(Cl)c5)CC4)C3)ccc21 (stereo not drawn)
N#CCCS(=O)(=O)c1nnnn1-c1ccccc1
COc1ccccc1C(=O)Nc1nc2ccccc2s1
Cc1cccc(CS(=O)(=O)c2ncc(Cl)c(C(=O)Nc3nnc(C(C)C)s3)n2)c1
CCCN(CCC)c1ncnc2nc[nH]c12
CC(C)n1c(CN(C)Cc2ccccc2)nc2c1c(=O)n(C)c(=O)n2C
COc1ccc(-[n+]2c(C)cc(/C=C3\Sc4ccccc4N3C)cc2C)cc1.[I-]
Cn1c2c(c(=O)n(C)c1=O)C(C(F)(F)F)(C(F)(F)F)N=C(c1ccc(Cl)cc1)N2
COc1ccc(-c2cc3nc(C)n(N)c(=O)c3s2)cc1
Cc1ccc(S(=O)(=O)Nc2nc3ccccc3nc2Nc2cccc(S(=O)(=O)N3CCCC3)c2)cc1
O=C(N/N=C/c1ccc([N+](=O)[O-])o1)c1ccc2c(c1)OCO2
Cc1scc(C(=O)N/N=C/c2ccc([N+](=O)[O-])o2)c1C
O=C(N/N=C/c1ccc([N+](=O)[O-])o1)c1ccccc1-n1cccc1
O=[N+]([O-])c1ccc(/C=N/N=C/c2ccc([N+](=O)[O-])o2)o1
O=C(N/N=C/c1ccc([N+](=O)[O-])o1)c1ccccc1NS(=O)(=O)c1cccs1
Cc1nn(-c2cc(C(F)(F)F)ccc2Cl)c2nc(C(Cl)(Cl)Cl)[nH]c(=O)c12
Cc1nn(-c2cccc(Cl)c2)c2nc(C(F)(F)F)[nH]c(=O)c12
COc1cccc(N2CCN(c3ncnc4c3cnn4-c3ccc(C)cc3C)CC2)c1
COc1ccc(-c2n(CC(=O)OC3CC(C)CCC3C(C)C)c3ccccc3[n+]2C)cc1.[Cl-] (stereo not drawn)
Cc1csc(SCC(=O)Nc2cccc3nsnc23)n1
Cc1noc(C)c1CSc1nc2ccccc2nc1NS(=O)(=O)c1ccc(Cl)cc1
Cc1[nH]nc2ncc(C(=O)c3ccccc3O)cc12
Fc1ccc(CSc2nnc(-c3ccncc3)o2)cc1
Clc1ccc(CSc2nnc(-c3ccncc3)o2)cc1
O=c1cc(-c2ccccc2Cl)oc2c([N+](=O)[O-])c(O)cc(O)c12
CCOc1ccccc1NC(=O)CSc1nc2nc(-c3cccs3)cc(C(F)(F)F)c2c(=O)[nH]1
O=C(CSc1nc2nc(-c3cccs3)cc(C(F)(F)F)c2c(=O)[nH]1)Nc1c(F)c(F)c(F)c(F)c1F
O=C(CSc1nc2nc(-c3cccs3)cc(C(F)(F)F)c2c(=O)[nH]1)Nc1ccc(F)c(F)c1
Cc1ccc(C)c(NC(=O)CSc2nc3nc(-c4cccs4)cc(C(F)(F)F)c3c(=O)[nH]2)c1
O=c1cc(-c2ccccc2)nc2c(-c3ccccc3)c(C(F)(F)F)[nH]n12
COc1ccc(-c2c(C(F)(F)F)[nH]n3c(=O)cc(-c4ccccc4)nc23)cc1
CC(=O)/C=C/n1c(=S)oc2ccccc21
CC(C)CC(=O)/C=C/n1c(=S)oc2ccccc21
CCOC(=O)N1CCN(C(=O)C2CCCN(Cc3nc(-c4ccc(Cl)cc4)oc3C)C2)CC1 (stereo not drawn)
CC(=O)c1c(C)[nH]c(C(=O)OCC(=O)Nc2sc3c(c2C#N)CCCC3)c1C
Br.CC(=O)Nc1nc(C)c(-c2csc(Nc3ccc(O)cc3)n2)s1
COc1ccccc1Nc1nc(-c2sc(NC(=O)c3ccco3)nc2C)cs1
CC[C@H]1CN2CCc3cc(OC)c(OC)cc3[C@@H]2C[C@@H]1C[C@H]1NCCc2cc(OC)c(OC)cc21.Cl
O=C(NC(=S)N1CCN(c2ccc(C(F)(F)F)cc2[N+](=O)[O-])CC1)c1cccs1
O=C(NC(=S)N1CCN(c2ccc(Cl)cc2[N+](=O)[O-])CC1)c1cccs1
O=C(c1ccc2c(c1)CCN2S(=O)(=O)c1ccccc1)N1CCN(c2ccc(F)cc2)CC1
COc1ccc(C2CC(c3cccs3)=NN2C(=O)CCl)cc1OC (stereo not drawn)
COc1cc(C2CC(c3cccs3)=NN2C(=O)CCl)ccc1OC(F)F (stereo not drawn)
O=C(COc1ccc(C(=O)c2ccccc2)cc1)Nc1cccnc1
COc1cc(OC)nc(-n2ncc(Br)c(Br)c2=O)n1
Cc1ccc(-n2ncc(Br)c(Br)c2=O)cc1

— the GenesisPotency data set
